Records with an inconclusive call do not appear. Activity calls are given as the source filed them.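 Rule for the calls, unless noted: active = compounds killing one labelled cell type while sparing the other, by normalised counts and ratio limits, not self-fluorescent; inactive = the rest.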

This note sets out measurements from PubChem BioAssay.

A short description of assay [1]: modulation of C. elegans fzo-1 (AID 1259413; call rule not given here;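 note: fzo-1 mutant C. elegans worms in liquid wells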). As to conditions: C. elegans fzo-1 modulator screen, mean read-out; stronger effect = higher value.
Assay [2] has as its system Aerobactin synthetase IucA (Klebsiella pneumoniae). Put plainly: IucA aerobactin synthetase inhibitors, biochemical, Tocris library, absorbance (AID 1345561; call rule not given here;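 note: 100% = enzyme without compound and 0% = no enzyme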). Particulars: purified IucA enzyme assay, absorbance (OD) read-out; stronger effect = lower value;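 tested at 8 µM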.
Assay [3] in a line: growth inhibition of DIPG glioma cells, dose response, cell-based, SU-DIPG-XVII, MIPE5.0, CellTiter-Glo, qHTS (AID 1347060; cut-off not given, nearly all actives have AC50 up to about 26 µM). Particulars: SU-DIPG-XVII viability, CellTiter-Glo ATP luminescence. Background: In ATP-based viability assays light output follows the ATP content of the culture.
The nature of assay [4]: growth inhibition of DIPG glioma cells, dose response, cell-based, SU-DIPG-XIII, MIPE4.0, CellTiter-Glo, qHTS (AID 1347061; cut-off not given, nearly all actives have AC50 up to about 37 µM;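 note: cells exposed to compound for 48 hours before readout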). As to conditions: SU-DIPG-XIII viability, CellTiter-Glo ATP luminescence.
Assay [5] in a line: growth inhibition of DIPG glioma cells, dose response, cell-based, JHH-DIPG-1, MIPE4.0, CellTiter-Glo, qHTS (AID 1347062; cut-off not given, nearly all actives have AC50 up to about 27 µM;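 for AC50: cells exposed to compound for two days before readout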). As to conditions: JHH-DIPG-1 viability, CellTiter-Glo ATP luminescence.
Assay [6] is described as follows: differential killing of epithelial or mesenchymal cells, primary screen, imaging, PC-3E GFP, TEM4-18 mCherry, co-culture (AID 1345086).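 For all read-outs here: cells exposed to compound for 72 h before imaging.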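 For red/green cell ratio (normalised): normalised mesenchymal count divided by normalised epithelial count so high means epithelial killing.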 Particulars: imaging cell counts, at 1 µM; for red/green cell ratio (normalised): actives lie on both sides, counts scaled to control wells, 1 = unselective.
Assay [7] can be described thus: growth inhibition of DIPG glioma cells, dose response, cell-based, SU-DIPG-IV, MIPE4.0, CellTiter-Glo, qHTS (AID 1347063; cut-off not given, nearly all actives have AC50 up to about 30 µM;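 note: compound exposure lasted 48 hours before the viability readout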). As to conditions: SU-DIPG-IV viability, CellTiter-Glo ATP luminescence.
A short description of assay [8]: growth inhibition of DIPG glioma cells, dose response, cell-based, SU-DIPG-XIII, MIPE5.0, CellTiter-Glo, qHTS (AID 1347064; cut-off not given, nearly all actives have AC50 up to about 23 µM). As to conditions: SU-DIPG-XIII viability, CellTiter-Glo ATP luminescence.
Where [9] appears, read: measured here: epithelial PC-3E GFP cell survival.
Setting [10] is: measured here: mesenchymal TEM4-18 mCherry cell survival.

One may read the remaining activity as the signal under treatment as a percentage of the control signal. As to `COc1cc(-c2ccc(=O)[nH]n2)ccc1OC(F)F`, in assay [1], the mean signal was 244 (inactive). Moreover, the remaining activity in assay [2] was 112% (inactive).
Regarding `CCN(CC)CC1CCCCN1CC(=O)N1c2ccccc2C(=O)Nc2cccnc21` (stereo not drawn), the mean signal in assay [1] was 227 (inactive). In assay [2], the remaining activity is 116% (inactive).
The corresponding values for `CC(Cc1ccccc1)(NC(=O)CN)c1ccccc1` (stereo not drawn) are 268 (inactive) and 116% (inactive).
In the case of `NC(=O)OCC(COC(N)=O)c1ccccc1`, in assay [1], the mean signal was 234 (inactive). The remaining activity in assay [2] was 104% (inactive). Also, the result in assay [3], in assay [4] and in assay [5] was inactive.
Turning to `Cc1ccc(C(=O)C(C)CN2CCCCC2)cc1` (stereo not drawn), in assay [6], the red/green cell ratio (normalised) is 1 (inactive). Moreover, the normalised cell number in assay [6] (setting [9]) and in assay [6] (setting [10]) was 1 throughout.
With `CO[C@]12C[C@@H](COC(=O)c3cncc(Br)c3)CN(C)[C@@H]1Cc1cn(C)c3cccc2c13`, the red/green cell ratio (normalised) in assay [6] is 1.03 (inactive). The results for the normalised cell number in assay [6] (setting [9]) and in assay [6] (setting [10]) were 0.95 and 0.99, respectively.
The corresponding values for `Cc1cc(=O)[nH]c(=S)[nH]1` are 0.93 (inactive), 0.99 and 0.92.
The corresponding values for `NC(N)=NS(=O)(=O)c1ccc(N)cc1` are 1.03 (inactive), 0.95 and 0.98.
As usually defined, the AC50 is the midpoint of the concentration-response curve, whichever way the signal moves. Regarding `O=C1Nc2ccc(Cl)cc2[C@@](C#CC2CC2)(C(F)(F)F)O1`, the mean signal in assay [1] is 218 (inactive). In addition, the call in assay [5] was inactive. In addition, the AC50 in assay [7] was 29.6 µM (active).
In the case of `CCn1cc(C(=O)O)c(=O)c2cc3c(cc21)OCO3`, the red/green cell ratio (normalised) in assay [6] is 1.09 (inactive). Further, the normalised cell number in assay [6] (setting [9]) came to 1.15; in assay [6] (setting [10]), 1.25.
The corresponding values for `Nc1ccc(N=Nc2ccccc2)c(N)n1` are 0.86 (inactive), 1.07 and 0.92.
The corresponding values for `CCOc1ccc(Cc2nccc3cc(OCC)c(OCC)cc23)cc1OCC` are 0.88 (inactive), 1 and 0.88.
On to `CC(C)(C)NC(=O)[C@@H]1CN(Cc2cccnc2)CCN1C[C@@H](O)C[C@@H](Cc1ccccc1)C(=O)N[C@H]1c2ccccc2C[C@H]1O`, for which the mean signal in assay [1] was 283 (inactive). Besides, in assay [4], the AC50 was 1.32 µM (active).
With `O=C(CCBr)N1CCN(C(=O)CCBr)CC1`, the red/green cell ratio (normalised) in assay [6] was 1.19 (inactive). In addition, the normalised cell number came out at 1.07 in assay [6] (setting [9]) and 1.28 in assay [6] (setting [10]).
Take `CN(C)/N=N/c1nc[nH]c1C(N)=O`: in assay [6], the red/green cell ratio (normalised) is 0.71 (inactive). Moreover, the values for the normalised cell number in assay [6] (setting [9]) and in assay [6] (setting [10]) were 1.47 and 1.04, respectively.
On the same counts, the results for `COc1ccc(-c2cc(C(F)F)nn2-c2ccc(S(N)(=O)=O)cc2)cc1F` are 0.98 (inactive), 1.12 and 1.1.
The corresponding values for `O=C(CCCN1CCN(c2ccccn2)CC1)c1ccc(F)cc1` are 1.1 (inactive), 1.11 and 1.22.
On to `Cc1nccn1CC1CCc2c(c3ccccc3n2C)C1=O` (stereo not drawn), for which, in assay [1], the mean signal was 237 (inactive). For the same compound, the compound was classed as inactive in assay [5].
Regarding `CCOc1cc(N)c(Cl)cc1C(=O)NCC1CN(Cc2ccc(F)cc2)CCO1` (stereo not drawn), the mean signal in assay [1] was 261 (inactive). Besides, the compound was classed as inactive in assay [4], in assay [5], in assay [7] and in assay [8].
Consider `O=c1ccc2ccccc2o1`, for which, in assay [6], the red/green cell ratio (normalised) was 1.12 (inactive). In addition, the normalised cell number is 0.98 in assay [6] (setting [9]) and 1.1 in assay [6] (setting [10]).
As to `Nc1ncnc2nc[nH]c12`, the red/green cell ratio (normalised) in assay [6] is 1.1 (inactive). Further, the normalised cell number stood at 1.11 in assay [6] (setting [9]) and 1.22 in assay [6] (setting [10]).
Turning to `CCCCOc1cc(C(=O)NCCN(CC)CC)c2ccccc2n1`, the red/green cell ratio (normalised) in assay [6] is 0.94 (inactive). In addition, the normalised cell number in assay [6] (setting [9]) was 1.33; in assay [6] (setting [10]), 1.25.
Consider `CCCCNc1ccc(C(=O)OCCN(C)C)cc1`, for which the red/green cell ratio (normalised) in assay [6] was 1.19 (inactive). Besides, the normalised cell number in assay [6] (setting [9]) was 1.07; in assay [6] (setting [10]) it was 1.27.
On the same counts, the results for `O=C(O)/C=C(\CC(=O)O)C(=O)O` are 1.06 (inactive), 1.18 and 1.25.
As to `COc1ccc(C2C(=O)c3ccccc3C2=O)cc1`, in assay [6], the red/green cell ratio (normalised) was 0.84 (inactive). For the same compound, the normalised cell number in assay [6] (setting [9]) was found to be 1.14; in assay [6] (setting [10]), 0.96.
In the case of `O=c1[nH]cnc2c1ncn2[C@H]1CC[C@@H](CO)O1`, the mean signal in assay [1] was 237 (inactive). The compound was classed as inactive in assay [4].
For the compound `O=C(O)P(=O)(O)O`, the red/green cell ratio (normalised) in assay [6] is 0.82 (inactive). Moreover, the results for the normalised cell number in assay [6] (setting [9]) and in assay [6] (setting [10]) were 1.21 and 0.99, respectively.
On the same counts, the results for `CN1CCC(=C2c3ccccc3Sc3ccccc32)CC1` are 1.08 (inactive), 1.03 and 1.11.
The corresponding values for `CN1C(C)(C)CCCC1(C)C` are 0.96 (inactive), 1.09 and 1.05.
On the same counts, the results for `NC(=O)NC(=O)Cc1ccccc1` are 1.02 (inactive), 1.19 and 1.21.
As to `COc1ccc2cc1Oc1ccc(cc1)C[C@H]1c3c(cc4c(c3Oc3cc5c(cc3OC)CCN(C)[C@@H]5C2)OCO4)CCN1C`, the red/green cell ratio (normalised) in assay [6] was 0.85 (inactive). For the same compound, the results for the normalised cell number in assay [6] (setting [9]) and in assay [6] (setting [10]) were 0.93 and 0.78, respectively.
For the compound `N=C(N)N`, the red/green cell ratio (normalised) in assay [6] is 1.05 (inactive). The normalised cell number is 0.94 in assay [6] (setting [9]) and 0.99 in assay [6] (setting [10]).
On the same counts, the results for `CCN(CCCCOC(=O)c1ccc(OC)c(OC)c1)C(C)Cc1ccc(OC)cc1` (stereo not drawn) are 1.1 (inactive), 0.88 and 0.97.
The corresponding values for `CCC(=O)c1c(O)cc(O)cc1O` are 0.9 (inactive), 1.06 and 0.96.
On the same counts, the results for `C=Cc1c(C)c2cc3[nH]c(cc4nc(cc5nc(cc1[nH]2)C(C)=C5CCC(=O)O)C(CCC(=O)O)=C4C)c(C)c3C=C` are 1.18 (inactive), 0.8 and 0.95.
Regarding `CN(C)CCOC(=O)COc1ccc(Cl)cc1`, the red/green cell ratio (normalised) in assay [6] was 0.89 (inactive). Further, the normalised cell number in assay [6] (setting [9]) came to 0.98; in assay [6] (setting [10]), 0.87.
The corresponding values for `CC(NCCC(c1ccccc1)c1ccccc1)c1ccccc1` (stereo not drawn) are 0.89 (inactive), 0.97 and 0.86.
The corresponding values for `CCn1cc(C(=O)O)c(=O)c2cnc(N3CCNCC3)nc21` are 1.01 (inactive), 0.76 and 0.77.
With `Cc1c(O)cccc1C(=O)N[C@@H](CSc1ccccc1)[C@H](O)CN1C[C@H]2CCCC[C@H]2C[C@H]1C(=O)NC(C)(C)C`, in assay [1], the mean signal is 243 (inactive). Also, the AC50 in assay [5] and in assay [7] was 20.9 µM (active) throughout.
Turning to `CC(C)c1ccc2oc3nc(N)c(C(=O)O)cc3c(=O)c2c1`, the mean signal in assay [1] was 242 (inactive). Moreover, the compound was classed as inactive in assay [4], in assay [5] and in assay [8].
Take `COCCc1ccc(OCC(O)CNC(C)C)cc1` (stereo not drawn): in assay [6], the red/green cell ratio (normalised) was 0.71 (inactive). Also, the normalised cell number in assay [6] (setting [9]) worked out at 1.33; in assay [6] (setting [10]), 0.95.
On the same counts, the results for `O=c1cc[nH]c(=S)[nH]1` are 0.81 (inactive), 1.32 and 1.07.
With `CC1(C)S[C@@H]2[C@H](NC(=O)[C@H](N)c3ccccc3)C(=O)N2[C@H]1C(=O)O`, in assay [6], the red/green cell ratio (normalised) was 0.91 (inactive). Moreover, the normalised cell number in assay [6] (setting [9]) amounted to 1.22; in assay [6] (setting [10]) it was 1.12.
